# Compound activity as filed in PubChem BioAssay.
# Rows were chosen to be rich in hits. Some 7.5% of all compounds tested hit in one or more screens of this group.
# ELG1 genotox – genotoxicity induction in ELG1-luciferase HEK293T cells | HEK293T ELG1-luciferase reporter, luminescence, 16 h | Potency, µM (doses to about 46 µM), without a hit: at the top dose activity change, positive = activation, usual class: activators | 330,000 tested, 1.3% active; note: % of control where 0% means no effect; nearly all actives have a fitted effect of over 60% in size
#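 HEK293T cells expressing luciferase-tagged ELG1 were treated with compound or DMSO for 16 hr at 37°C. Luciferase activity was then read after 30 min with ONE-Glo at room temperature; rising signal flags genetic stress.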
# Luc counter – blocks Kinase-Glo luciferase, a counter-screen artifact; Kinase-Glo luciferase, ATP luminescence, 8 min; Potency, µM (series often up to 38.3 µM), without a hit: at the top dose activity change, negative = inhibition, actives largely listed as inhibitors; Q27757; 200,000 tested, 0.28% active; AID 1379; note: % is set by controls: 0 for no effect and ±100 for the full control effect; nearly all actives have a fitted effect of over 60% in size
#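 Compounds were added to a substrate mix at pH 7.2 (50 mM imidazole, 10 uM ATP, within the enzyme's linear range), followed by Kinase-Glo detection reagent; luminescence was measured after 8 minutes at ambient temperature.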
# NPC1 promoter act – activates the NPC1 promoter; Huh7 NPC1 promoter luciferase reporter, 24 h; Potency, µM (series often up to 9.22 µM), for inactives: top-dose activation, usual class: activators; 320,000 tested, 2.4% active; note: % of control where 0% means no effect; nearly all actives have a fitted effect of over 60% in size
#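 Luminescence from an NPC1 promoter-driven luciferase reporter in stably transfected Huh7 cells was measured after 24 h compound treatment at 37 °C, followed by 10 min ambient incubation with luciferase detection reagent.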
# SMN2 splice enh – SMN2 splice variant enhancement | HEK293 SMN2-luciferase splicing reporter, luminescence, 30-36 h | Potency, µM (highest dose often 46.1 µM), for the others: at the top dose activity change, positive = activation, actives largely listed as activators | 210,000 tested, 2.8% active; note: % of control where 0% means no effect; nearly all actives have a fitted effect of over 55% in size
#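 HEK293 cells carry an SMN2 […]–luciferase reporter in which exon 7 inclusion puts luciferase in frame. Cells were plated 10-12 h before compound addition, then incubated 30-36 h at 37C. ONE-Glo luminescence was read; sodium butyrate at 4.5 mM final served as control.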
# Rab9 promoter act – activators of Rab9 promoter | Huh7 Rab9 promoter-luciferase reporter, luminescence, 24 h | Potency, µM (highest dose often 9.22 µM), without a hit: at the highest dose activation, negative = inhibition, hits mostly activators | 320,000 tested, 2.8% active; note: % of control where 0% means no effect; nearly all actives have a fitted effect of over 60% in size
#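 Promoter activation is measured as luciferase luminescence in Huh7 cells stably transfected with a Rab9 promoter–luciferase construct, following 24 h compound exposure at 37 °C and 10 min reagent incubation at ambient temperature.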
# FLuc modulator – inhibits or activates purified firefly luciferase, miR-21 counter-screen. AID 588342. Potency, µM (top dose mostly 57.5 µM), inactives show at the highest dose activity change, negative = inhibition, usual class: inhibitors. 360,000 tested, 6.9% active. P08659. purified FLuc, Km substrates, luminescence inhibition;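 note: plate controls were vehicle for no effect and reference inhibitor for full effect; nearly all actives have a fitted effect of over 55% in size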
# Target sequence (P08659 whole entry, looked up): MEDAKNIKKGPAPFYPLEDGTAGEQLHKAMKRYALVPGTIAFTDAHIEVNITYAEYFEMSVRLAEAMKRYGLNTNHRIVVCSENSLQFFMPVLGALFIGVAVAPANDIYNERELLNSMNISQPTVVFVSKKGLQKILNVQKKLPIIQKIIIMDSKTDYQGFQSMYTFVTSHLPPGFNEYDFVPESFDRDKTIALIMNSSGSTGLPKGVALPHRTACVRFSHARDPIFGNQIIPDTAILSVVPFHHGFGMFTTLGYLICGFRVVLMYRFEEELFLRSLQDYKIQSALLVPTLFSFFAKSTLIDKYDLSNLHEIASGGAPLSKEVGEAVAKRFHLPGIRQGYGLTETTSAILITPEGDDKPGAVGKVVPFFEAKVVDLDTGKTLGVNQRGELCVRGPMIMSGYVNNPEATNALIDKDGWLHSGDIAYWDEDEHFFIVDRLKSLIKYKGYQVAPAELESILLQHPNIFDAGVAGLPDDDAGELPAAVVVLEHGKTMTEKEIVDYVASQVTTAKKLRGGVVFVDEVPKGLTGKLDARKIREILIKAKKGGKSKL
#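 Purified P. pyralis luciferase (10nM final) with 10uM D-luciferin and 10uM ATP (Km levels) in 50mM Tris acetate pH 7.5, 10mM Mg acetate, 0.01% Tween-20, 0.05% BSA; qHTS 6-point titration, ~60 µM downward; luminescence read.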
# Active calls of the source: *; ? = inconclusive; · = no result given; [ ] = dose if it differs, or a comment. Calls come from the whole dose curve; as a rule, active = well fitted curve in the direction sought with a large enough effect; inconclusive = small, poorly fitted or top-dose-only effect, or another doubt; inactive = no such curve, though single readings can be large; an effect the other way counts as inactive or inconclusive. Potency is the fitted concentration of half-maximal effect.
SMILES,ELG1 genotox,Luc counter,NPC1 promoter act,SMN2 splice enh,Rab9 promoter act,FLuc modulator
Cc1cccc(C)c1NC(=O)C(=O)NCC(c1ccc2c(c1)OCO2)N1CCN(C)CC1 (stereo unspecified),·,·,·,·,·,0%
COc1ccc(-c2onc(C)c2C)cc1S(=O)(=O)NCc1ccc(C)o1,·,·,·,·,·,-9%
O=CN1CCCN(Cc2nc(-c3cccc(Cl)c3)no2)CC1,6%,3%,0%,·,20%,-1%
Cc1cn2c(N)c(C=C3C=C(Cl)C(=O)C(Cl)=C3)c(=O)nc2s1,0%,1%,-2%,-12%,-4%,17µM*
Cc1nc(NC(=O)/C=C/c2ccc(F)cc2)sc1C(=O)N(C)C,7%,2%,0%,27%,-5%,17µM*
Cc1cc2oc(=O)c(CC(=O)O)c(C)c2c2occ(C(C)(C)C)c12,20%,·,?,·,15%,21µM*
Cc1ccc2c(c1)c(=O)c(C(=O)c1ccncc1)cn2CC(=O)Nc1ccccc1Cl,·,·,·,·,·,-4%
COc1ccc(CNC(=O)CCc2c(C)nc3c(c(C)nn3-c3ccccc3)c2C)cc1,·,·,·,-2%,·,-3%
O=C(N/N=C/c1ccc(F)cc1)c1sccc1OCc1ccc(F)cc1,12%,-4%,-18%,4%,-8%,9.5µM*
COc1ccccc1-c1nnc(-c2ccc(N3CCOCC3)cc2)o1,16%,6%,?,5.6µM*,?,19µM*
Cc1ccc2occ(CC(=O)N(Cc3ccc(Cl)cc3)C3CCS(=O)(=O)C3)c2c1 (stereo unspecified),·,·,·,-7%,·,-11%
O=C(Nc1ccc2c(c1)OCO2)c1cc(-c2ccc(O)cc2)on1,?,·,3.5µM*,·,?,?
C=C(C)C1CC=C(C)/C(=N/NC(=O)COc2ccccc2Cl)C1 (stereo unspecified),-7%,-2%,1%,-24%,-8%,5%
Nc1ccc(C(=O)Nc2ccc(OC(F)(F)C(F)F)c(NC(=O)c3ccc(N)cc3)c2)cc1,-4%,·,9%,·,2%,21µM*
Cc1ccc(OCc2cc(C(=O)N3CCN(C)C[C@@H]3c3ccccc3)no2)cc1C,?,·,2.8µM*,·,2.5µM*,21µM*
O=C(Nc1ccc2nc(-c3ccco3)[nH]c2c1)c1cccs1,5%,?,?,11µM*,3.2µM*,2.7µM*
COc1ccc(CCNC(=O)CSc2nc(-c3ccc(F)cc3)cc(C(F)(F)F)n2)cc1OC,·,·,·,28%,·,3%
CCCCCN=C(C)c1c(O)c2ccccc2oc1=O,?,·,?,·,?,17µM*
Cn1c2ccccc2c(=O)c2ccc(C#CC3(O)CCCCC3)cc21,?,·,0.32µM*,·,0.32µM*,0.38µM*
COc1ccccc1CNc1cc(-c2ccccc2)nc2nncn12,·,·,·,-14%,·,-16%
CC(=O)Nc1ccc(C)cc1-c1nc2ccccc2n(CC(=O)c2ccc(C)c(C)c2)c1=O,·,·,·,·,·,-2%
O=[N+]([O-])c1ccc(-c2cn(-c3ccccc3F)c(=S)[nH]2)cc1,10%,0%,?,14%,1.4µM*,1%
CC(C)(C)OC(=O)C[C@H]1C/C=C\C[C@@H](CC(=O)NCCO)C(=O)NC[C@@H](c2ccccc2)OC1=O,0%,·,·,·,·,·
COc1ccc(OC(=O)N2CCOCC2)cc1,6%,·,4%,·,12%,1%
COc1cccc(OCCCCSc2ncccn2)c1,?,0%,13%,18%,16%,?
CC(C)(C)c1ccc(OCC(=O)Nc2ccncc2)cc1,-6%,·,-2%,·,1%,6µM*
C(/C=C\c1ccccc1)=Nc1ccc2c(c1)Cc1ccccc1-2,·,-3%[7.66 µM],·,0%[9.22 µM],·,·
O=C(CSc1nnc(-c2ccccc2F)o1)N1CCNC1=O,?,·,2.5µM*,·,3.2µM*,13µM*
CC(C)OC(=O)Cn1nnc2c(cnn2-c2ccccc2)c1=O,14%,-1%,17%,26%,18%,17µM*
COc1cc2c(cc1O)CCC1C2CC[C@]2(C)[C@@H](O)CC[C@@H]12 (stereo partly specified),·,-2%,·,-24%,·,·
